The record followed here is PubChem BioAssay AID631 (The Scripps Research Institute Molecular Screening Center, 2007).

Among all 200,000 compounds or so, about 810 (0.41%) were called active. Many of the other results were omitted from the sample, so actives are more common in it than they were. A number with no mark means an inactive call. Cut-off read from the data, not from the text of the source: active = activation above about 19%; inactive = the rest.

In the experiment the target is Peroxisome proliferator-activated receptor gamma (Homo sapiens) (UniProt P37231). Briefly: PPARgamma agonists recruiting SRC-1 coactivator, primary screen, biochemical (AID 631).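 Note: 0% = DMSO and 100% = reference agonist.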 The conditions noted are these: PPARgamma-SRC-1 coactivator recruitment biochemical assay; at 8 µM; stronger effect = higher value.
Chain of Peroxisome proliferator-activated receptor gamma (Homo sapiens) (P37231 whole entry, looked up): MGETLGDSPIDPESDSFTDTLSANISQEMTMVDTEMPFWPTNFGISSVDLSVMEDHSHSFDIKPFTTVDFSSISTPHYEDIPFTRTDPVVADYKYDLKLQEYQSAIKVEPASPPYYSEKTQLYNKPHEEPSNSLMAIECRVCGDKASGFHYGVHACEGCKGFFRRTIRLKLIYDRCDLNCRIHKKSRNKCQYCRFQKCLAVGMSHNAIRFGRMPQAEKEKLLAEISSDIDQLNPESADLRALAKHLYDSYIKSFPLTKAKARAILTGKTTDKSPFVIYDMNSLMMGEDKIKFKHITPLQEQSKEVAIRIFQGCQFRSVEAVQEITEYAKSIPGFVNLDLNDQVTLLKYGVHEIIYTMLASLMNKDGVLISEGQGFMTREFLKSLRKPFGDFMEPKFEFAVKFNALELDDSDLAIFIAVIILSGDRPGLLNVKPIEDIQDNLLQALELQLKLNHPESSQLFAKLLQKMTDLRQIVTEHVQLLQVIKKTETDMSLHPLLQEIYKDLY
For the compound `Cc1ccc2c(c1)C1CN(C)CCC1N2C(=O)c1ccccc1NS(=O)(=O)c1ccc(F)cc1C` (stereo not drawn), the activation was 1.7%.
Regarding `Cc1ccc(C(=O)CNc2ccc(F)cc2)cc1`, the activation is -3.3%.
For the compound `CCOc1ccc(N=Cc2c(O)n(-c3cccc(C)n3)c(=O)c3ccccc23)cc1`, the activation is 1.1%.
`COC(=O)c1cc(OC)ccc1-c1ccc(OC)cc1`: the activation is 9.8%.
The same measure for `COc1ccc(NC(=O)c2ccccc2CC[N+](=O)[O-])cc1`: 3.6%.
For the compound `CSc1c(SCc2ccccc2)cnn(Cc2ccccc2)c1=O`, the activation is 24% (active).
On to `CCOc1ccc(N(CC(=O)NCCc2ccc(OC)cc2)S(C)(=O)=O)cc1`, for which the activation was 0.5%.
Consider `Cc1cc2cc(CN(Cc3cccs3)Cc3nnnn3CC3CCCO3)c(=O)[nH]c2cc1C` (stereo not drawn), for which the activation was -4.1%.
For the compound `O=c1cc(O)c(-c2cccc(C(F)(F)F)c2)c(Cl)[nH]1`, the activation was 8%.
The same measure for `Cc1ccsc1C1C(C#N)=C(N)OC2=C1C(=O)CC(C)(C)C2` (stereo not drawn): 11.2%; for `CC(=O)c1sc2nc(SCC(=O)N3CCCCC3)[nH]c(=O)c2c1C`: 19.1% (active); for `O=C(Cc1ccccc1Cl)N1CCN(c2ccccn2)CC1`: -1%.
As to `C=CCn1cc(-c2cccc(C(F)(F)F)c2)cc(C#N)c1=O`, the activation is 5.6%.
In the case of `CC(=O)c1cccc(CN2CCC(CO)(Cc3ccccc3)CC2)c1`, the activation was 0%.
Consider `COc1ccc2c(c1)CCc1cn3ncc(C#N)c3nc1-2`, for which the activation was 2.5%.
Regarding `CC(C)N(Cc1ccccc1)C(=S)Nc1ccc(OC(F)F)cc1`, the activation is -4.1%.
As to `O=C(O)C1C2CC2CN1C(=O)c1ccc(Cl)cc1Cl` (stereo not drawn), the activation is 4.2%.
`O=C(Oc1ccccc1)Oc1ccc2c(c1)oc(=O)c1ccccc12`: the activation was 33.7% (active).
For the compound `CCc1nnc(NC(=O)c2cccs2)s1`, the activation is 1.3%.
As for `CCS(=O)(=O)Nc1cc(C(=O)OC)ccc1C(=O)OC`, the activation was 7%.
For `Cc1ccc(OCC(=O)OC(C)CN(C)Cc2ccccc2)cc1` (stereo not drawn), the activation is 5%.
Regarding `CCOC(=O)c1c(N)nn(C(=O)c2ccccc2)c1-c1ccccc1`, the activation is 3%.
In the case of `CCCN1CNC(=S)N(CCc2ccccc2)C1`, the activation is 4%.
For the compound `O=C(Cc1cc(=O)[nH][nH]1)N/N=C/c1ccccc1[N+](=O)[O-]`, the activation is 1.6%.
For `CNS(=O)(=O)c1ccc(N2CCCC2=O)c([N+](=O)[O-])c1`, the activation is -1.5%.
With `CC1(C)CN(c2ccc(-c3ccnc4ncnn34)cc2)C1=O`, the activation was -2.6%.
Turning to `O=C(C1CCN(S(=O)(=O)c2cccs2)CC1)N1CCCCCC1`, the activation is -1.2%.
Take `COCCCNC(=S)NNC(=O)C(O)(c1ccccc1)c1ccccc1`: the activation is -2.3%.
`O=C(Cc1ccccc1)NNS(=O)(=O)c1ccc([N+](=O)[O-])cc1`: the activation is 0.6%.
Consider `Cc1ccc(/C=N/NC(=O)COc2ccccc2-c2ccccc2)cc1`, for which the activation was 2.1%.
Consider `CCCOc1ccc(N/C=C/C(=O)C(C)(C)C)cc1`, for which the activation is 2.3%.
Take `Cc1ccc(NS(=O)(=O)c2cccs2)cc1S(=O)(=O)N1CCCCCC1`: the activation is 27.9% (active).
With `S=C(NN=C1CCN(Cc2ccccc2)CC1)NC1CCCCC1`, the activation was -1.7%.
With `COc1ccccc1CC(NC(C)=O)C(=O)NC1CCN(C(=O)Nc2ccccc2Cl)CC1` (stereo not drawn), the activation was 5.1%.
As for `CC(Sc1nncn1C)C(=O)Nc1cc(C(F)(F)F)ccc1N1CCOCC1` (stereo not drawn), the activation is -2.1%.
Turning to `O=C(Nc1nnc(Cc2ccc(Cl)cc2)s1)c1cccnc1`, the activation is 0%.
For the compound `Cn1c(-c2sccc2OCc2cccc(C(F)(F)F)c2)n[nH]c1=S`, the activation is 2.2%.
For `Cn1c(=O)cc(SCC(=O)N2CCN(C(=O)c3ccco3)CC2)c2ccccc21`, the activation was 49.4% (active).
Consider `Fc1ccc(COc2cccc(-c3n[nH]c(=S)o3)c2)cc1`, for which the activation is 61.7% (active).
For the compound `c1csc(-c2nnc(COc3ccc4c(c3)OCO4)o2)c1`, the activation is 0.1%.
Take `CCOc1cccc(C(=O)Nc2cccnc2)c1`: the activation is 4.5%.
`CC1=C(C(=O)N(C)C)C(c2ccccc2OC(F)F)NC(=O)N1` (stereo not drawn): the activation was 6.7%.
The same measure for `CCOP(=O)(OCC)C(Nc1ccc([N+](=O)[O-])cc1)c1ccc(Cl)cc1` (stereo not drawn): -6.5%.
